A selection: hits, their analogues and other compounds. The true share with any hit is near 17%.
DT40 TDP1 CPT: growth inhibition of DT40 Tdp1-/-;hTDP1 cells with camptothecin (screen for TDP1 inhibitors); chicken DT40 Tdp1-/-;hTDP1 cells + 20 nM CPT, ATP luminescence, 48 h; AID 686979; hit rate 12% among 420,000; Potency, µM (doses to about 46.2 µM), usual class: inhibitors; further: nearly all actives have a fitted effect of over 55% in size
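Chicken DT40 Tdp1-/- cells stably complemented with human TDP1 were seeded at 400 cells/well in medium containing 20 nM camptothecin, exposed to pin-transferred compounds, and grown at 37 °C for at least 48 hr. Viability was read as ATP luminescence.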
TGFb inhibitor: inhibitors of TGF-b signaling | HepG2 CAGA-GFP TGF-b/SMAD3 reporter, GFP fluorescence, 18 h; TGF-beta stimulated, 500 pg/mL final | Potency, µM (top dose mostly 46.1 µM), actives largely listed as inhibitors | hit rate 1.2% among 410,000 | AID 588855; further: nearly all actives have a fitted effect of over 65% in size
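TGF-beta reporter screen: HEPG2 CAGA-GFP, 1% FBS, 500 pg/mL TGF-beta final, 18 h; per-cell GFP summed per well; curves fitted and categorized by class.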
ATXN2 expr inh: inhibitors of ATXN2 expression. hit rate 0.72% among 360,000. Potency, µM (top dose mostly 57 µM), actives largely listed as inhibitors. HEK-293 ATXN2-luciferase reporter, luminescence, 24 h. AID 1745845; further: nearly all actives have a fitted effect of over 55% in size
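ATXN2-luciferase reporter cells (luciferase flanked by upstream and downstream ATXN2 gene portions) were treated 24 h at 37 °C with compounds at up to 57 uM. SteadyGlo luminescence gave expression; GF-AFC fluorescence gave viability.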
ATXN viability: reduces viability in counter-screen for ATXN expression inhibitors | S2 cells (HEK-293 line with an ATXN2-luciferase reporter) viability, CellTiter-Fluor protease fluorescence, 24 h | Potency, µM (doses to about 56.7 µM), actives largely listed as cytotoxic | hit rate 0.49% among 400,000 | AID 651635; further: nearly all actives have a fitted effect of over 40% in size
DT40 TDP1 no CPT: qHTS for Inhibitors of human tyrosyl-DNA phosphodiesterase 1 (TDP1): qHTS in cells in absence of CPT; DT40 Tdp1-/- hTDP1 cells, no CPT, ATP luminescence, 48 h; Potency, µM (highest dose often 46.2 µM), actives largely listed as inhibitors; hit rate 15% among 420,000; further: nearly all actives have a fitted effect of over 55% in size
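Chicken DT40 Tdp1-/- cells complemented with human TDP1, screened without camptothecin (DMSO vehicle only), 400 cells/well. Compounds pin-transferred, cells incubated at 37 °C for at least 48 hr. Growth read as ATP-dependent luminescence (CellTiter-Glo, 30 min at RT).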
HepG2 tox: HepG2 cytotoxicity, counter-screen for TGF-b inhibitors; HepG2 CAGA-GFP viability, ATP luminescence, 18 h; Potency, µM (series often up to 46.1 µM), hits mostly cytotoxic; hit rate 0.76% among 410,000
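HepG2 CAGA-GFP cells (1000/well, DMEM with 1% FBS) received compound, then TGF-beta at 500 pg/mL final, and were incubated 18 hours at 37 degrees C. Viability was read by CellTiter-Glo luminescence. Media-only wells were set as complete cell-killing and DMSO as no toxicity.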
A number is an active result; [ ] = another dose, or the depositor's remark. The call rests on the fitted dose curve; in most records, active means well fitted curve in the direction sought with a large enough effect; inconclusive means small, poorly fitted or top-dose-only effect, or another doubt; inactive means no such curve, though single readings can be large; an effect the other way counts as inactive or inconclusive.

Screening Cn1cc(CCNC(=O)CC2C(=O)NCCN2CC(c2ccccc2)c2ccccc2)cn1 (stereo unspecified) returned DT40 TDP1 CPT inactive, TGFb inhibitor inactive, ATXN2 expr inh inactive, ATXN viability inactive, DT40 TDP1 no CPT inactive and HepG2 tox inactive.
COc1ccc(OC)cc1 was read as DT40 TDP1 CPT inactive, TGFb inhibitor inactive, ATXN2 expr inh inactive, ATXN viability inactive, DT40 TDP1 no CPT inactive and HepG2 tox inactive.
`Cc1ccc(-n2ccnc2SCC(=O)N(CC(C)C)C2CCS(=O)(=O)C2)c(C)c1` (stereo unspecified) gave DT40 TDP1 CPT inconclusive, TGFb inhibitor inactive, ATXN2 expr inh inactive, ATXN viability inactive, DT40 TDP1 no CPT 18µM and HepG2 tox inactive.
`O=c1cc(-c2ccc(O)cc2)oc2c1ccc1ccccc12` gave DT40 TDP1 CPT inactive, TGFb inhibitor inactive, ATXN2 expr inh inactive, ATXN viability inactive, DT40 TDP1 no CPT inactive and HepG2 tox inactive.
For O=C1c2ccccc2C(=O)N1CCOc1cccc(Br)c1 the results were DT40 TDP1 CPT inactive, TGFb inhibitor inactive, ATXN2 expr inh inactive, ATXN viability inactive, DT40 TDP1 no CPT inactive and HepG2 tox inactive.
Screening Cc1cc(C)n(-c2ccc(C(=O)Nc3ccc(S(=O)(=O)NCc4ccco4)cc3)cc2)n1 returned DT40 TDP1 CPT 18.4µM, TGFb inhibitor inconclusive, ATXN2 expr inh inactive, ATXN viability inactive, DT40 TDP1 no CPT 18.4µM and HepG2 tox inactive.
Screening CCOc1ccccc1CNC(=O)c1c(C)oc2ncnc(N3CCOCC3)c12 returned DT40 TDP1 CPT inactive, TGFb inhibitor inactive, DT40 TDP1 no CPT inactive and HepG2 tox inactive.
Screening Fc1cccc(NC(=S)NCc2ccc(Cl)cc2)c1 returned DT40 TDP1 CPT inconclusive, TGFb inhibitor inactive, ATXN2 expr inh inactive, ATXN viability inactive, DT40 TDP1 no CPT inconclusive and HepG2 tox inactive.
For Cn1c(=O)oc2cc(S(=O)(=O)Nc3cccc4c3CCCC4)ccc21 the results were DT40 TDP1 CPT inactive, TGFb inhibitor inactive, ATXN2 expr inh inconclusive, ATXN viability inactive, DT40 TDP1 no CPT inconclusive and HepG2 tox inactive.
For Nc1nc(CSc2nc3ccccc3[nH]2)cs1 the results were DT40 TDP1 CPT inconclusive, TGFb inhibitor inactive, ATXN2 expr inh inactive, ATXN viability inactive, DT40 TDP1 no CPT inactive and HepG2 tox inactive.
Screening COc1cc(-c2cc3n(C)c(C)c(CCC(=O)NC4CCC(C)CC4)c(=O)n3n2)cc(OC)c1OC (stereo unspecified) returned DT40 TDP1 CPT 14.6µM, TGFb inhibitor inactive, DT40 TDP1 no CPT 13µM and HepG2 tox inactive.
For CC(=O)OC(COC1C[C@@H]2CC[C@@]1(C)C2(C)C)C[N+]1(C)CCCCC1 (stereo partly specified) the results were DT40 TDP1 CPT inconclusive, TGFb inhibitor inactive, ATXN2 expr inh inactive, ATXN viability inactive, DT40 TDP1 no CPT 18.4µM and HepG2 tox inactive.
O=C(Nc1ccccc1)N1CCN(c2ccc(C(F)(F)F)cn2)CC1 was read as DT40 TDP1 CPT 7.3µM, TGFb inhibitor inactive, ATXN2 expr inh inconclusive, ATXN viability inactive, DT40 TDP1 no CPT 23µM and HepG2 tox inactive.
For O=C(Nc1ccc(C(=O)OCc2cc(=O)n3c4c(sc3n2)CCCC4)cc1)c1cccc(F)c1 the results were DT40 TDP1 CPT inconclusive, TGFb inhibitor inactive, DT40 TDP1 no CPT inconclusive and HepG2 tox inactive.
For O=C(O)c1ccc(-n2c(/C=C/c3ccccc3)nc3ccccc3c2=O)cc1 the results were DT40 TDP1 CPT inconclusive, TGFb inhibitor inactive, ATXN2 expr inh inactive, ATXN viability inactive, DT40 TDP1 no CPT inactive and HepG2 tox inactive.
`O=C(Nc1ccc2c(c1)Cc1cc([N+](=O)[O-])ccc1-2)C(F)(F)F` gave DT40 TDP1 CPT inconclusive, TGFb inhibitor inactive, ATXN2 expr inh inactive, ATXN viability inactive, DT40 TDP1 no CPT 6.5µM and HepG2 tox inactive.
For Cc1cc(NC(=O)NC2(C(F)(F)F)Oc3ccc(Cl)cc3O2)no1 (stereo unspecified) the results were DT40 TDP1 CPT 18µM, TGFb inhibitor inactive, ATXN2 expr inh inactive, ATXN viability inactive, DT40 TDP1 no CPT 18µM and HepG2 tox inactive.
For COc1ccccc1C(=O)N[C@@H]1c2ccccc2C2(CCN(Cc3nccs3)CC2)[C@H]1OC the results were DT40 TDP1 CPT inactive[9.04 µM], ATXN viability inactive and DT40 TDP1 no CPT inactive.
For CC(C)C(N)c1csc(Nc2ccc(S(C)(=O)=O)cc2)n1 (stereo unspecified) the results were DT40 TDP1 CPT inactive, TGFb inhibitor inactive, ATXN2 expr inh inactive, ATXN viability inactive, DT40 TDP1 no CPT inactive and HepG2 tox inactive.
Screening Cc1cc(Br)ccc1NC(=O)CN(C)C(=O)CSCc1ccccc1 returned DT40 TDP1 CPT inactive, TGFb inhibitor inactive, ATXN2 expr inh inactive, ATXN viability inactive, DT40 TDP1 no CPT inactive and HepG2 tox inactive.
Cn1nnc2c(N3CCN(c4cccc(Cl)c4)CC3)ncnc21 was read as DT40 TDP1 CPT inconclusive, TGFb inhibitor inactive, DT40 TDP1 no CPT 4.1µM and HepG2 tox inactive.
`Nc1cc(=O)[nH]c(SCC(=O)NC2CCCCCCC2)n1` gave DT40 TDP1 CPT inactive, TGFb inhibitor inactive, ATXN2 expr inh inactive, ATXN viability inactive, DT40 TDP1 no CPT inactive and HepG2 tox inactive.
Screening COc1ccc(C2=CSC3=NNC4(CCCCC4)NN23)cc1 returned DT40 TDP1 CPT inactive, TGFb inhibitor inactive, ATXN2 expr inh inactive, ATXN viability inactive, DT40 TDP1 no CPT inactive and HepG2 tox inactive.
`O=C(c1cccc(C(F)(F)F)c1)N(c1ccccn1)C1CCCCC1` gave DT40 TDP1 CPT inactive, TGFb inhibitor inactive, ATXN2 expr inh inactive, ATXN viability inactive, DT40 TDP1 no CPT inconclusive and HepG2 tox inactive.
Screening Cc1ccc(NC(=O)C2CCN(c3cnccn3)CC2)cc1 returned DT40 TDP1 CPT inactive, TGFb inhibitor inactive, ATXN2 expr inh inactive, ATXN viability inactive, DT40 TDP1 no CPT inactive and HepG2 tox inactive.
COc1ccc(Nc2ncnc3c2c(C)c(C)n3CCCN(C)C)cc1 was read as DT40 TDP1 CPT inactive, TGFb inhibitor inactive, ATXN2 expr inh inactive, ATXN viability inactive, DT40 TDP1 no CPT inactive and HepG2 tox inactive.
`CCCCOc1ccc(N(CC(=O)NC2CCCCC2)C(=O)c2snc(C(N)=O)c2N)cc1` gave DT40 TDP1 CPT inconclusive, TGFb inhibitor inactive, ATXN2 expr inh inactive, ATXN viability inactive, DT40 TDP1 no CPT 16.4µM and HepG2 tox inactive.
